Laboratory results as given in PMC4336329 (PLoS ONE, 2015).
The whole screen tested about 310,000 compounds, of which about 2,200 (0.71%) showed an effect of 50% or more. The effect is printed as a negative number. Only a selection was taken, and strong results are over-represented in it overall.

target: human ether-à-go-go-related gene (hERG) potassium channel (human, UniProt Q12809); test: primary screen, population patch clamp on CHO cells stably expressing hERG; higher = less effect of the substance
Sequence (Q12809 whole entry, looked up): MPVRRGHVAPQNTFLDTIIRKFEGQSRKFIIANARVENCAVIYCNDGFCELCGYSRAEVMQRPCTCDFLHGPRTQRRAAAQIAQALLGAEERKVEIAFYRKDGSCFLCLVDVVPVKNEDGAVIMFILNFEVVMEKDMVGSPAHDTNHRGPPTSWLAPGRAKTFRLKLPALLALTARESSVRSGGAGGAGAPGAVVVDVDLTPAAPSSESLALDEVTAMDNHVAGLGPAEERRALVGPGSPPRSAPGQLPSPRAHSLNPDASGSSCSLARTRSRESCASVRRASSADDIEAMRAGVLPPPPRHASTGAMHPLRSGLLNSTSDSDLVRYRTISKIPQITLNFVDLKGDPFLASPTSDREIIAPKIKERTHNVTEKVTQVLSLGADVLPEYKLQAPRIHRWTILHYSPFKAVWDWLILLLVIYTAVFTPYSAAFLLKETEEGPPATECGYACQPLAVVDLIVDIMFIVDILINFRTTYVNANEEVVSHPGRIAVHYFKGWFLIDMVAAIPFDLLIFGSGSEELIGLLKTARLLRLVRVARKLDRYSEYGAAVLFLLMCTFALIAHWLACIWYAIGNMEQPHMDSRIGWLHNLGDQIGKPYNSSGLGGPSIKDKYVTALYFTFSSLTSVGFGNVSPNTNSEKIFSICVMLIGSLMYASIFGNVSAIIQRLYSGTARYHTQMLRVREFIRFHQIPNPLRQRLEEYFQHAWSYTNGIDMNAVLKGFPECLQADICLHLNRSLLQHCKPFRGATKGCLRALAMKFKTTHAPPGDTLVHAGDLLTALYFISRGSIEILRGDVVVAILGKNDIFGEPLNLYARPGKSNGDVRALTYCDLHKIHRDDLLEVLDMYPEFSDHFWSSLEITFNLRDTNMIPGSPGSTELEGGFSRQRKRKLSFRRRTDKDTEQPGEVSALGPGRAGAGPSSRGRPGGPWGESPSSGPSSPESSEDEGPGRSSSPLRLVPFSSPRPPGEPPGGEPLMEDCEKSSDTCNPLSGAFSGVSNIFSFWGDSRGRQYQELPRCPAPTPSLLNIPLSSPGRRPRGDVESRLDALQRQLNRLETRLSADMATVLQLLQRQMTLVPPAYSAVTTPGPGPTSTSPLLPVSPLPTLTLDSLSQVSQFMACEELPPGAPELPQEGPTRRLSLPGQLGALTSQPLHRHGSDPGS

Row | Structure (SMILES) | hERG current change (%, negative = inhibition) at 1uM
1 | CCc1nnc(NC(=O)C(C)N2C(=O)C3C4C=CC(C4)C3C2=O)s1 (centres unmarked) | 3.03%
2 | CCOc1ccccc1CN1CCN(C/C=C/c2ccc(OC)cc2)CC1CCO (centres unmarked) | -13.6%
3 | Cc1cc(=O)[nH]c(SC(C)C(=O)Nc2cccc3ccccc23)n1 (centres unmarked) | 6.33%
4 | Cc1ccc(CN2CCN(Cc3cccc4c3OCO4)CC2CCO)cc1 (centres unmarked) | -16.1%
5 | CCn1cc(CN2CCC(n3nccc3NC(=O)c3ccccc3OC)CC2)cn1 | -53.5%
6 | Br.O=C(CN1C2=NCCN2c2ccccc21)c1ccc(Br)s1 | -0.685%
7 | CCOC(=O)C1CCN(C(=O)C2CCN(c3nc4ccc(OC)cc4s3)CC2)CC1 | -53.4%
8 | COc1ccc(C(=S)N2CCOCC2)cc1OC(=O)c1ccc([N+](=O)[O-])cc1[N+](=O)[O-] | -63.1%
9 | Cl.OC(COCc1ccc(Cl)cc1)CN1CCCCC1 (centres unmarked) | 0.152%
10 | N#Cc1ccc(CN2CCN(C(=O)CCNS(=O)(=O)c3ccc(F)c(Cl)c3)CC2)cc1 | -29.3%
11 | Cc1ccc(OCC(O)Cn2c(=N)n(Cc3ccccc3)c3ccccc32)cc1.Cl (centres unmarked) | -61%
12 | N#CCCN=C(NS(=O)(=O)c1ccccc1)c1ccccc1 | 2.49%
13 | CCC(=O)c1ccccc1OCCN1CCN(CC)CC1.O=C(O)C(=O)O | -2.43%
14 | O=C(CSc1nc2c(cnn2-c2ccc(F)cc2)c(=O)[nH]1)N1CCCCCC1 | 11%
15 | O=Cc1c(NCCc2ccc(F)cc2)c2ccccc2[nH]c1=O | 4.06%
16 | c1cncc(-c2nnc(SCc3cccc4ccccc34)o2)c1 | 0.0047%
17 | Cc1nn(Cc2ccccc2)c(C)c1NC(=O)CSc1nc2c(c(C(F)(F)F)n1)CCc1ccccc1-2 | 2.11%
18 | Cc1cccc(S(=O)(=O)Nc2ccc(-c3ccc4nncn4n3)cc2)c1 | -85.6%
19 | COc1cc(/C=C2\C(=N)N3N=CSC3=NC2=O)ccc1OS(=O)(=O)c1ccccc1 | 6.08%
20 | CC(C)c1ccc(CN2CCC(Oc3ccc(C(=O)N4CCCC4)cc3)CC2)cc1 | -33.7%
21 | CCOCCCN(C)C1CCN(C(=O)c2oc3ccccc3c2NC(=O)Cc2cccc([N+](=O)[O-])c2)CC1 | -83.8%
22 | O=C(COc1ncnc2cc([N+](=O)[O-])ccc12)N(CCc1ccccc1)Cc1ccccc1 | 18.9%
23 | Cc1ccc(C(=O)c2c3ccc(C(F)(F)F)cc3[n+]([O-])n2CCCC(N)=O)cc1 | -39%
24 | Cl.N=c1n(Cc2ccc(Cl)cc2)c2ccccc2n1CC(O)COc1ccccc1 (centres unmarked) | -17.1%
25 | O=C(COC(=O)CCC(=O)c1ccc(F)cc1)Nc1nnc(-c2ccccc2)o1 | -0.682%
26 | COc1ccc(CC2(CO)CCN(Cc3cnn(-c4ccc(F)cc4)c3)CC2)cc1 | -79.2%
27 | COCCCNC(=S)NC1CC2CCCC(C1)N2Cc1cccs1 (centres unmarked) | 1.43%

Row | Structure (SMILES) | hERG current change (%, negative = inhibition) at 1uM
28 | CC1CN(c2ccc([N+](=O)[O-])c(N3CCCCC3)c2)CCN1 (centres unmarked) | 8.07%
29 | CCNCCC(CCC(C)C)c1ccc2c(c1)OCO2 (centres unmarked) | -64.3%
30 | CC(=O)Nc1cccc(N2CCCC2=O)c1 | 4.99%
31 | COc1ccc(N2CCN(CCC(=O)c3ccc4ccccc4c3)CC2)cc1 | 11.4%
32 | C=CCN(CC=C)C(=O)C(=O)c1ccn(-c2c(C)csc2C(=O)OC)c1 | -59.3%
33 | O=C1c2ccccc2-c2nc3ncnn3c(-c3ccccc3Cl)c21 | 5.18%
34 | CCOC(=O)Cc1nc2ccccc2o1 | 9.03%
35 | O=C(CCOc1ccccc1)Nc1ccnn1C1CCN(CCc2ccccc2)CC1 | -51.4%
36 | OC(CNCCc1ccc(Cl)cc1)COc1cc(Cl)ccc1Cl (centres unmarked) | 2.52%
37 | CCC(CC)c1nnc(NC(=O)C23CC4CC(CC(NC(C)=O)(C4)C2)C3)s1 | 0.699%
38 | CC1CN(c2nn3c(=O)c4ccccc4nc3c3ccccc23)CC(C)O1 (centres unmarked) | -0.465%
39 | Br.CCCCN1C2=NCCCN2c2ccccc21 | -6.43%
40 | COc1ccc(-c2oc3cccnc3c2C#CC2(O)CCCCC2)cc1 | 6.61%
41 | Cc1nc2scc(C)n2c(=O)c1S(=O)(=O)Nc1ccc(N2CCOCC2)cc1 | 5.65%
42 | COc1cc(CN2CCN(Cc3ccc([N+](=O)[O-])cc3)CC2)c([N+](=O)[O-])cc1OC.O=C(O)C(=O)O | -25.4%
43 | COc1ccc(N2C(=O)/C(=C\c3ccco3)N=C2SCC(=O)N(C(C)C)C(C)C)cc1Cl | 20.1%
44 | CC(C(=O)N1CCCC1)N(c1ccccc1)S(C)(=O)=O (centres unmarked) | 20.3%
45 | COc1ccccc1N1CCN(S(=O)(=O)c2ccc(-c3cnc(C4CC4)o3)cc2)CC1 | 14%
46 | CCOC(=O)C1CCN(CC(O)COc2ccc(C(=O)CC)cc2)CC1.Cl (centres unmarked) | -49.5%
47 | Cc1scc(-c2n[nH]c(=S)n2C(C)c2ccccc2)c1C (centres unmarked) | 8.59%
48 | Cc1ccc(NC(=O)c2cc(N3C(=O)CCC3=O)ccc2N2CCOCC2)cc1 | 5.52%
49 | COc1ccc(-c2csc(N(CCCN(C)C)C(=O)c3ccc(C)cc3)n2)cc1.Cl | -17.2%
50 | O=C(C1CCCN1S(=O)(=O)c1cccc2nsnc12)N1CCN(c2ccc(F)cc2)CC1 (centres unmarked) | -54.1%
51 | CCN1CCCC(OC(=O)Nc2ccccc2)C1 (centres unmarked) | 6.59%
52 | COc1ccc(NC(=O)c2cc([N+](=O)[O-])ccc2NC(=O)CNCc2ccccn2)c(OC)c1 | 9.51%
53 | O=C1NN=COc2ccccc21 | 4.08%
